# High-throughput results: PubChem, National Center for Advancing Translational Sciences (NCATS)
# This is a sample that favours compounds with a hit; in the whole collection about 8.7% have one here.
# VACV Venus inh – qHTS for Stage-Specific Inhibitors of Vaccinia Orthopoxvirus: Venus Reporter Primary qHTS. Vaccinia virus Venus reporter expression, fluorescence. Potency, µM (highest dose often 36.5 µM), actives largely listed as inhibitors. 330,000 tested, 0.46% active; calls by dose curve; tested in A549 cells; also: nearly all actives have a fitted effect of over 30% in size
# Pf growth 96h – Primary qHTS for delayed death inhibitors of the malarial parasite plastid, 96 hour incubation. 320,000 tested, 6.9% active. Potency, µM (series often up to 28.7 µM), most hits filed as inhibitors. AID 504834, 2011. P. falciparum luciferase reporter growth, 96 h
#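 Plates of compound plus infected erythrocytes (2% hematocrit, 0.05% parasitemia final) incubate 96 hours, 37 C, 5% CO2. Detection reagent added; reduced luminescence from the parasites' luciferase reporter flags inhibition.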
# Pf growth 48h – Primary qHTS for delayed death inhibitors of the malarial parasite plastid, 48 hour incubation. Potency, µM (top dose mostly 28.7 µM), actives largely listed as inhibitors. 310,000 tested, 5.9% active. P. falciparum luciferase growth in erythrocytes, 48 h
#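 Compounds are pin-transferred into medium, infected erythrocytes (2% hematocrit, 0.1% parasitemia final) are added, and plates sit one parasite generation at 37 C in 5% CO2. Detection reagent is then added and luminescence measured.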
# AMA1-RON2 inh – qHTS for Inhibitors of AMA1-RON; Towards Development of Antimalarial Drug Lead: Primary Screen; Plasmodium falciparum AMA1 (3D7) - RON2 peptide interaction; AlphaScreen AMA1-biotinylated RON2 peptide binding; Potency, µM (doses to about 58.2 µM), most hits filed as inhibitors; 360,000 tested, 0.2% active; also: nearly all actives have a fitted effect of over 45% in size
#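 AMA1 (3D7) with his tag at 25 nM final met compounds first, then biotinylated RON2 peptide at 25 nM; detection used donor plus acceptor beads, 10 µg/mL apiece, read by AlphaScreen after 30 min at room temperature.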
# Vaccinia mCherry – qHTS for Stage-Specific Inhibitors of Vaccinia Orthopoxvirus: mCherry Reporter Primary qHTS. Potency, µM (doses to about 36.5 µM), hits mostly inhibitors. AID 720579, 2013. Vaccinia virus mCherry reporter infection, fluorescence. 310,000 tested, 0.63% active; calls by dose curve; tested in A549 cells; also: nearly all actives have a fitted effect of over 35% in size
# Hits are given with their value; . = inactive; ? = inconclusive; / = not tested or not shown; [ ] = dose if it differs, or a comment. Unless noted, calls follow the shape of the dose curve; as a rule, active = well fitted curve in the direction sought with a large enough effect; inconclusive = small, poorly fitted or top-dose-only effect, or another doubt; inactive = no such curve, though single readings can be large; an effect the other way counts as inactive or inconclusive.
SMILES,VACV Venus inh,Pf growth 96h,Pf growth 48h,AMA1-RON2 inh,Vaccinia mCherry
COc1cc(C(=O)NCc2ncccc2C)ccc1OC1CCN(C(C)=O)CC1,.,15µM,.,.,.
CC(=O)c1cccc(Nc2cc(C)nc3ccc(C)cc23)c1,.,?,4.15µM,.,.
CCN(CC)S(=O)(=O)c1ccc(NC(=O)CN(c2ccccc2)S(=O)(=O)N(C)C)cc1,.,/,/,/,.
Cc1cc(C)c(C)c(OCC(=O)N2CCOCC2)c1,.,13µM,/,.,/
O=C(CCN1N=C(c2ccccc2)CCC1=O)NC1CCCC1,/,?,.,.,/
Cc1ccc(CNC(=O)c2cc3c(=O)n(Cc4cccnc4)ccc3nc2C)cc1,.,/,/,/,.
CN(CCCN1c2ccccc2CCc2ccccc21)CC(=O)c1ccc(Cl)cc1,/,15µM,.,/,/
O=C(CSc1nc2nn(-c3ccccc3)c(=O)c-2c2n1CCCCC2)Nc1ccccc1[N+](=O)[O-],?,6.57µM,?,.,.
O=C(c1ccc(Cn2cc(Cl)cn2)cc1)N1CCN(c2ccccc2)CC1,/,7.4µM,.,.,/
COc1ccc(N=c2cc(-c3ccc(OC)cc3)oc3ccccc23)cc1,.,.,?,12.6µM,.
CCOC(=O)C1(CC2CC2)CCN(Cc2cnc(-c3ccc(OC)cc3)nc2)CC1,/,?,?,.,/
COc1cc(OC)c(C2Nc3ccccc3NC3=C2C(=O)CC(C)(C)C3)cc1OC (stereo not drawn),/,?,.,.,/
Cc1cccc(C)c1NC(=O)C(=O)NCC(c1ccc2c(c1)OCO2)N1CCOCC1 (stereo not drawn),.,/,/,/,.
c1cc(Nc2ncnc3sc4c(c23)CCC4)ccn1,.,.,1.65µM,.,.
CN=C1NN=C(c2cc(C)n(-c3c(C)n(C)n(-c4ccccc4)c3=O)c2C)CS1,.,?,?,.,.
COc1ccc(CCN(C)C(=O)c2cc(-c3ccccc3)nc3ccccc23)cc1OC,.,7.38µM,13.1µM,.,.
Nc1nc(Cl)nc2c1ncn2[C@@H]1O[C@H](CO)[C@@H](O)[C@H]1O,?,6.6µM,?,.,?
CCN(CC)CCC#CC(O)(c1ccccc1)c1ccccc1,.,9.3µM,.,.,.
COc1cc(Br)cc(C2C3=C(CCCC3=O)N(c3ccc(F)cc3)C3=C2C(=O)CCC3)c1O,.,?,5.2µM,.,.
NC(=O)COC(=O)c1c2c(nc3ccccc13)CCCC2,.,.,.,.,.
CCCSCCCNC(=O)c1ccc2c(c1)sc1nc(-c3ccc(OCC)cc3)cn12,.,/,/,/,.
COc1ccc(Cl)cc1NC(=O)CN(C)C(=O)c1cc2c(s1)CCCC2,?,5.2µM,9.3µM,.,?
O=C(NCc1ccc(Cl)cc1)C(=O)Nc1cccc(Br)c1,?,/,/,/,.
Cc1ccc(-c2ccc(CCC(=O)O)n2-c2cccc(C)c2C)cc1,.,/,/,/,.
O=C(c1ccc(N2CCN(C(=O)c3ccc(F)cc3F)CC2)cc1)c1cccc(F)c1,/,10µM,?,.,/
SMILES,VACV Venus inh,Pf growth 96h,Pf growth 48h,AMA1-RON2 inh,Vaccinia mCherry
CCOc1ccc(CCNC(=O)CCCc2nnc3n(CC)c(=O)c4sccc4n23)cc1,.,/,/,/,.
CNc1c(NC(=O)COc2ccc(Cl)cc2)c(=O)oc2ccccc12,.[7.34 µM],?,10µM,.,.[7.34 µM]
Cc1noc(N)c1C(=O)Nc1ccc(F)c(Cl)c1,.,.,2.33µM,.,.
CCCc1cc(=O)oc2cc(C)c3c(-c4cccc(OC)c4)coc3c12,.,/,/,/,.
Cc1cc(=O)[nH]c(SCC(=O)N2CCN(C(c3ccccc3)c3ccccc3)CC2)n1,.,.,13µM,.,.[1.46 µM]
CC1CCCC(NC(=O)c2cn(C)c3ccc(S(=O)(=O)N4CCCC4)cc3c2=O)C1C (stereo not drawn),/,.,?,/,/
